# From PubChem BioAssay AID1508601 (ICCB-Longwood Screening Facility, Harvard Medical School, 2020)
# Out of some 5,700 compounds screened, about 85 (1%) were called active. No stated cut-off is given here; in the data, active means p53-positive nuclei above about 36% (passing the limit was not always enough); inactive means the rest. The entries come from a sample that favours actives as a whole. Peptide text beside a SMILES is read from it.
# What was measured:
# [1] = nuclear p53 accumulation, HPV+ cells – imaging, p53-positive nuclei imaging, 24 h, 48 h (AID 1508601); settings: 24/48 h
# [2] = target: Cellular tumor antigen p53 (Homo sapiens) (UniProt P04637); experiment: as above; settings: 24/48 h, stronger effect = higher value
# [3] = measured here: cell number at 24 h, Library stock concentration: 3.33 mM
# [4] = measured here: cell number at 48 h, Library stock concentration: 3.33 mM
# [5] = Library stock concentration: 3.33 mM
# [6] = measured here: p53 positive nuclei at 24 h, Library stock concentration: 3.33 mM
# [7] = measured here: cell number at 24 h, concentration not given here
# [8] = measured here: cell number at 48 h, concentration not given here
# [9] = measured here: p53 positive nuclei at 24 h, concentration not given here
# [10] = measured here: cell number at 24 h, Library stock concentration: 10 mM
# [11] = measured here: cell number at 48 h, Library stock concentration: 10 mM
# [12] = Library stock concentration: 10 mM
# [13] = measured here: p53 positive nuclei at 24 h, Library stock concentration: 10 mM
# [14] = measured here: cell number at 24 h, Library stock concentration: 80 uM
# [15] = measured here: cell number at 24 h, Library stock concentration: 400 uM
# [16] = measured here: cell number at 24 h, Library stock concentration: 2 mM
# [17] = measured here: cell number at 48 h, Library stock concentration: 80 uM
# [18] = measured here: cell number at 48 h, Library stock concentration: 400 uM
# [19] = measured here: cell number at 48 h, Library stock concentration: 2 mM
# [20] = Library stock concentration: 80 uM
# [21] = Library stock concentration: 400 uM
# [22] = Library stock concentration: 2 mM
# [23] = measured here: p53 positive nuclei at 24 h, Library stock concentration: 80 uM
# [24] = measured here: p53 positive nuclei at 24 h, Library stock concentration: 400 uM
# [25] = measured here: p53 positive nuclei at 24 h, Library stock concentration: 2 mM
# Sequence of Cellular tumor antigen p53 (Homo sapiens) (P04637 whole entry, looked up): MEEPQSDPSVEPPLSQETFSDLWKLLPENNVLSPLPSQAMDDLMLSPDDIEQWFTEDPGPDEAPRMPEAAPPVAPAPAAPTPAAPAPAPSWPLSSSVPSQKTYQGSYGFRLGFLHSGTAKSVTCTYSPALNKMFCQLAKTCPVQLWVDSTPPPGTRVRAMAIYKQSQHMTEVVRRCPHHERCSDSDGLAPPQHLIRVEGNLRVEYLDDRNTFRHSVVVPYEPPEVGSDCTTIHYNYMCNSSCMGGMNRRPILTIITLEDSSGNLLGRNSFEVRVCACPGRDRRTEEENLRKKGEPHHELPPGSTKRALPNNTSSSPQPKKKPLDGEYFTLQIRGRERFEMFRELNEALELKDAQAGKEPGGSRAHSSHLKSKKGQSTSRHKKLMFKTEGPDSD
structure (smiles),measurement,setting,value
CC(C)CC(NC(=O)CNC(=O)c1cc(Cl)ccc1Cl)B(O)O (stereo not given),"nuclei count, normalised",[1]; [3],50.2%
same,"nuclei count, normalised",[1]; [4],43.3%
same,"p53-positive nuclei, normalised",[2]; [5],98% (active)
same,"p53-positive nuclei, normalised",[2]; [6],94%
CCCC(C)NC(=O)c1ccc(Cl)c(Cl)c1 (stereo not given),"nuclei count, normalised",[1]; [3],116%
same,"nuclei count, normalised",[1]; [4],114%
same,"p53-positive nuclei, normalised",[2]; [5],-0.00479% (inactive)
same,"p53-positive nuclei, normalised",[2]; [6],-0.344%
CC(C)CC(NC(=O)CNC(=O)c1cc(Cl)ccc1Cl)B1OC(=O)CC(CC(=O)O)(C(=O)O)O1 (stereo not given),"nuclei count, normalised",[1]; [3],46.4%
same,"nuclei count, normalised",[1]; [4],36.8%
same,"p53-positive nuclei, normalised",[2]; [5],97.7% (active)
same,"p53-positive nuclei, normalised",[2]; [6],101%
CNC(=O)C(c1ccccc1)N1CCc2cc(OC)c(OC)cc2C1CCc1ccc(C(F)(F)F)cc1 (stereo not given),"nuclei count, normalised",[1]; [3],107%
same,"nuclei count, normalised",[1]; [4],104%
same,"p53-positive nuclei, normalised",[2]; [5],-0.362% (inactive)
same,"p53-positive nuclei, normalised",[2]; [6],-0.539%
Cc1occc1C(=O)Nc1ccccc1C(=O)N(C)Cc1ccccn1,"nuclei count, normalised",[1]; [7],96.8%
same,"nuclei count, normalised",[1]; [8],105%
same,"p53-positive nuclei, normalised",[2]; concentration not given here,0.23% (inactive)
same,"p53-positive nuclei, normalised",[2]; [9],0.178%
O=C(c1ccccc1-c1nn[nH]n1)N1CCc2[nH]cnc2C1c1ccccn1 (stereo not given),"nuclei count, normalised",[1]; [7],101%
same,"nuclei count, normalised",[1]; [8],107%
same,"p53-positive nuclei, normalised",[2]; concentration not given here,-0.169% (inactive)
same,"p53-positive nuclei, normalised",[2]; [9],-0.0711%
O=C(OC[C@@H]1O[C@H]1c1ccccc1)Oc1ccc([N+](=O)[O-])cc1,"nuclei count, normalised",[1]; [7],101%
same,"nuclei count, normalised",[1]; [8],105%
same,"p53-positive nuclei, normalised",[2]; concentration not given here,-0.0534% (inactive)
same,"p53-positive nuclei, normalised",[2]; [9],-0.0466%
CC(C)CC(NC(=O)C(CCc1ccccc1)NC(=O)CN1CCOCC1)C(=O)NC(Cc1ccccc1)C(=O)NC(CC(C)C)C(=O)[C@@]1(C)CO1 (stereo not given in full),"nuclei count, normalised",[1]; [3],36.4%
same,"nuclei count, normalised",[1]; [4],30.5%
same,"p53-positive nuclei, normalised",[2]; [5],104% (active)
same,"p53-positive nuclei, normalised",[2]; [6],117%
COC(=O)C(Cc1ccccc1)NC(=O)C(N)CC(=O)O (stereo not drawn) (H-Asp-Phe-OMe; configuration not given here),"nuclei count, normalised",[1]; [3],101%
same,"nuclei count, normalised",[1]; [4],94.9%
same,"p53-positive nuclei, normalised",[2]; [5],-0.0669% (inactive)
same,"p53-positive nuclei, normalised",[2]; [6],-0.12%
COc1ccc(CC(NC(=O)C(C)NC(=O)CN2CCOCC2)C(=O)NC(Cc2ccccc2)C(=O)[C@]2(C)CO2)cc1 (stereo not given in full),"nuclei count, normalised",[1]; [3],46%
same,"nuclei count, normalised",[1]; [4],38.7%
same,"p53-positive nuclei, normalised",[2]; [5],106% (active)
same,"p53-positive nuclei, normalised",[2]; [6],126%
CC(C)CC(CC(=O)NO)C(=O)NC(Cc1ccc2ccccc2c1)C(=O)NC(C)C(=O)NCCN (stereo not given),"nuclei count, normalised",[1]; [3],109%
same,"nuclei count, normalised",[1]; [4],104%
same,"p53-positive nuclei, normalised",[2]; [5],0.0444% (inactive)
same,"p53-positive nuclei, normalised",[2]; [6],-0.208%
CC(C)c1nc(CN(C)C(=O)NC(CCN2CCOCC2)C(=O)NC(CCC(Cc2ccccc2)NC(=O)OCc2cncs2)Cc2ccccc2)cs1 (stereo not given),"nuclei count, normalised",[1]; [3],98.1%
same,"nuclei count, normalised",[1]; [4],96.3%
same,"p53-positive nuclei, normalised",[2]; [5],4.22% (inactive)
same,"p53-positive nuclei, normalised",[2]; [6],4.44%
COc1ccc(CC(NC(=O)C(C)NC(=O)CN2CCOCC2)C(=O)NC(Cc2ccccc2)C(=O)[C@@]2(C)CO2)cc1 (stereo not given in full),"nuclei count, normalised","[1]; measured here: cell number at 24 h, Library stock concentration: 46 uM",107%
same,"nuclei count, normalised","[1]; measured here: cell number at 24 h, Library stock concentration: 278 uM",109%
same,"nuclei count, normalised","[1]; measured here: cell number at 24 h, Library stock concentration: 1.67 mM",57.1%
same,"nuclei count, normalised",[1]; [10],52.6%
same,"nuclei count, normalised","[1]; measured here: cell number at 48 h, Library stock concentration: 46 uM",113%
same,"nuclei count, normalised","[1]; measured here: cell number at 48 h, Library stock concentration: 278 uM",113%
same,"nuclei count, normalised","[1]; measured here: cell number at 48 h, Library stock concentration: 1.67 mM",43.8%
same,"nuclei count, normalised",[1]; [11],39.6%
same,"p53-positive nuclei, normalised",[2]; Library stock concentration: 46 uM,-0.326% (inactive)
same,"p53-positive nuclei, normalised",[2]; Library stock concentration: 278 uM,0.734% (inactive)
same,"p53-positive nuclei, normalised",[2]; Library stock concentration: 1.67 mM,103% (active)
same,"p53-positive nuclei, normalised",[2]; [12],102% (active)
same,"p53-positive nuclei, normalised","[2]; measured here: p53 positive nuclei at 24 h, Library stock concentration: 46 uM",-0.151%
same,"p53-positive nuclei, normalised","[2]; measured here: p53 positive nuclei at 24 h, Library stock concentration: 278 uM",0.483%
same,"p53-positive nuclei, normalised","[2]; measured here: p53 positive nuclei at 24 h, Library stock concentration: 1.67 mM",146%
same,"p53-positive nuclei, normalised",[2]; [13],144%
CC(C)CC(C(=O)NC(Cc1ccc(OCc2ccccc2)cc1)C(=O)NC(C)(C)C)N(C)Cc1ccc(C(C)(C)C)cc1 (stereo not given),"nuclei count, normalised",[1]; [14],108%
same,"nuclei count, normalised",[1]; [15],108%
same,"nuclei count, normalised",[1]; [16],110%
same,"nuclei count, normalised",[1]; [10],113%
same,"nuclei count, normalised",[1]; [17],103%
same,"nuclei count, normalised",[1]; [18],105%
same,"nuclei count, normalised",[1]; [19],103%
same,"nuclei count, normalised",[1]; [11],109%
same,"p53-positive nuclei, normalised",[2]; [20],0.116% (inactive)
same,"p53-positive nuclei, normalised",[2]; [21],-0.221% (inactive)
same,"p53-positive nuclei, normalised",[2]; [22],0.074% (inactive)
same,"p53-positive nuclei, normalised",[2]; [12],-0.262% (inactive)
same,"p53-positive nuclei, normalised",[2]; [23],-0.0604%
same,"p53-positive nuclei, normalised",[2]; [24],-0.22%
same,"p53-positive nuclei, normalised",[2]; [25],-0.108%
same,"p53-positive nuclei, normalised",[2]; [13],-0.169%
COC(=O)[C@H](Cc1ccccc1)NC(=O)[C@@H](N)CC(=O)O (H-Asp-Phe-OMe),"nuclei count, normalised",[1]; [7],91.1%
same,"nuclei count, normalised",[1]; [8],92%
same,"p53-positive nuclei, normalised",[2]; concentration not given here,-0.024% (inactive)
same,"p53-positive nuclei, normalised",[2]; [9],-0.251%
O=C(Cc1ccc(-c2ccc(OCCN3CCOCC3)cc2)cn1)NCc1ccccc1,"nuclei count, normalised",[1]; [14],42.9%
same,"nuclei count, normalised",[1]; [15],41.4%
same,"nuclei count, normalised",[1]; [16],40%
same,"nuclei count, normalised",[1]; [3],41.1%
same,"nuclei count, normalised",[1]; [10],39.3%
same,"nuclei count, normalised",[1]; [17],27.3%
same,"nuclei count, normalised",[1]; [18],26.6%
same,"nuclei count, normalised",[1]; [19],28.3%
same,"nuclei count, normalised",[1]; [4],30.8%
same,"nuclei count, normalised",[1]; [11],26.9%
same,"p53-positive nuclei, normalised",[2]; [20],3.36% (inactive)
same,"p53-positive nuclei, normalised",[2]; [21],4.39% (inactive)
same,"p53-positive nuclei, normalised",[2]; [22],2.81% (inactive)
same,"p53-positive nuclei, normalised",[2]; [5],2.58% (inactive)
same,"p53-positive nuclei, normalised",[2]; [12],4.55% (inactive)
same,"p53-positive nuclei, normalised",[2]; [23],-0.0362%
same,"p53-positive nuclei, normalised",[2]; [24],1.51%
same,"p53-positive nuclei, normalised",[2]; [25],1.32%
same,"p53-positive nuclei, normalised",[2]; [6],0.97%
same,"p53-positive nuclei, normalised",[2]; [13],1.31%
CSCCC(NC=O)C(=O)NC(CC(C)C)C(=O)NC(Cc1ccccc1)C(=O)O (stereo not given),"nuclei count, normalised",[1]; [14],96%
same,"nuclei count, normalised",[1]; [15],92.8%
same,"nuclei count, normalised",[1]; [16],99%
same,"nuclei count, normalised",[1]; [10],101%
same,"nuclei count, normalised",[1]; [17],97.1%
same,"nuclei count, normalised",[1]; [18],91.9%
same,"nuclei count, normalised",[1]; [19],96.7%
same,"nuclei count, normalised",[1]; [11],99.8%
same,"p53-positive nuclei, normalised",[2]; [20],-0.172% (inactive)
same,"p53-positive nuclei, normalised",[2]; [21],-0.159% (inactive)
same,"p53-positive nuclei, normalised",[2]; [22],-0.166% (inactive)
same,"p53-positive nuclei, normalised",[2]; [12],-0.212% (inactive)
same,"p53-positive nuclei, normalised",[2]; [23],-0.106%
same,"p53-positive nuclei, normalised",[2]; [24],-0.0972%
same,"p53-positive nuclei, normalised",[2]; [25],-0.166%
same,"p53-positive nuclei, normalised",[2]; [13],-0.105%
